Experimental data reported in PubChem BioAssay (NCI).
This is part of a sample that, as a whole, favours compounds with a hit. Of some 83,000 tested, about 20% had one in any assay.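 Growth was measured after 48 h exposure to one concentration of compound in 96-well plates. Values under 10 count as active.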 A number with no mark means an inactive call. Calls of active or inactive are those of the source.

What was measured:
Assay in all cases: NCI-60 one-dose screen, 48 h (100 = growth as untreated, 0 = no growth, -100 = all killed)
Details in all cases: 10 µM unless noted
HCT-15 colon = system: HCT-15 colon
HT29 colon = system: HT29 colon
SNB-75 CNS = system: SNB-75 CNS
SNB-19 CNS = system: SNB-19 CNS
U251 CNS = system: U251 CNS
PC-3 prostate = system: PC-3 prostate
SK-MEL-5 melanoma = system: SK-MEL-5 melanoma
UACC-62 melanoma = system: UACC-62 melanoma
LOX IMVI melanoma = system: LOX IMVI melanoma
SK-MEL-28 melanoma = system: SK-MEL-28 melanoma

SMILES | growth (HCT-15 colon) | growth (HT29 colon) | growth (SNB-75 CNS) | growth (SNB-19 CNS) | growth (U251 CNS) | growth (PC-3 prostate) | growth (SK-MEL-5 melanoma) | growth (UACC-62 melanoma) | growth (LOX IMVI melanoma) | growth (SK-MEL-28 melanoma)
CS(=O)(=O)Nc1cccc(-c2ccc3ncnc(Nc4ccc(F)c(Cl)c4)c3c2)c1 | 1% (active) | 1.71% (active) | 32.8% | 47.4% | 18.2% | 12.3% | 21.4% | 28.2% | -35.4% (active) | 44.9%
CC(C)CCC[C@@H](C)[C@H]1CC[C@H]2[C@@H]3CC=C4N(c5ccccc5)C(=O)CC[C@]4(C)[C@H]3CC[C@]12C | 96.4% | 90.3% | 93.6% | 109% | 101% | 80.4% | 99.1% | 98.9% | 98% | 106%
Cc1ccc[n+](CC(=O)c2cccc3ccccc23)c1 | 102% | 102% | 96.2% | 107% | 106% | 101% | 99.7% | 111% | 104% | 105%
Cc1cc(-c2ccccc2)nc2ccccc12 | 97.5% | 113% | 86.9% | 101% | 97.4% | 99.8% | 95% | 95.7% | 98.5% | 114%
Nc1n[nH]c2cccc(C#Cc3cccc(NC(=O)c4cccc(C(F)(F)F)c4)c3)c12 | 30.2% | 13.3% | 30.5% | 80.1% | 49.4% | 39.9% | 43.9% | 26.1% | 2.44% (active) | 23.9%
COc1cc(/C=C\c2cc(/C=C\c3ccc(O)c(OC)c3)n(C(=O)CNc3ccccc3OC)n2)ccc1O | 56.3% | 109% | 61.6% | 70.9% | 53.4% | 64.2% | 44.8% | 79.1% | 40.2% | 70%
COC(=O)Nc1nc2ccc(Sc3ccccc3)cc2[nH]1 | 13.8% | 4.14% (active) | 21.7% | 31.3% | 17% | 26.6% | 8.9% (active) | 35.9% | 19.3% | 48.9%
NC(CSC(c1ccccc1)(c1ccccc1)c1ccc(F)cc1)C(=O)O (stereo not given) | 35.3% | 4.36% (active) | -0.679% (active) | 35.3% | 31.5% | 15.8% | 15.2% | 35.5% | 46.4% | 58.8%
CCOc1ccc(-n2c(-c3cc(OC)c(OC)c(OC)c3)nnc2-c2ccc(OC)cc2N)cc1 | 64.9% | 52.7% | 76.3% | 75.5% | 65.6% | 63.3% | 66% | 66.7% | 80.3% | 80.2%
Fc1ccc(/C=N/n2c(-c3cc(Cl)cc(Cl)c3Cl)nn(CNc3ccc(Cl)nn3)c2=S)cc1 | 110% | 103% | 99.4% | 101% | 90% | 86.7% | 102% | 86.7% | 96.8% | 108%
COc1cccc(C2CC(c3cc(OC)c(OC)c(OC)c3)=NN2)c1 (stereo not given) | 67.3% | 37.1% | 74.4% | 77.2% | 85.6% | 69.1% | 83.7% | 82.4% | 61% | 101%
CNC(=O)NN | 87.3% | 107% | 88.3% | 105% | 95.2% | 93.4% | 103% | 104% | 102% | 112%
CC(/C=C/C=C(\C)[C@H](O)[C@H](C)C(=O)O[C@H]1C[C@H](C)C=C2C=C[C@@]3(C)O[C@@H](O)CC(=O)[C@]3(C)[C@H]21)=C\C=C\C(=O)O | 17.3% | 0.326% (active) | -14.2% (active) | -0.761% (active) | -3.9% (active) | 7.61% (active) | -69% (active) | -32% (active) | 6.81% (active) | -0.848% (active)
c1ccc2nc(Cn3cc[n+](Cc4ccc5ccccc5n4)c3)ccc2c1 | 102% | 41.9% | 70.7% | 47.7% | 44.2% | 42.6% | 16.9% | 54.6% | 75.4% | 63.8%
CCN(CC)CCNCC(O)Cc1ccc(OC)cc1 (stereo not given) | 112% | 77.4% | 110% | 98.9% | 94.5% | 76.2% | 99.9% | 93.9% | 103% | 116%
O=C(Nc1ccc(-n2ccc3c(NC(=O)c4ccccc4)nccc32)cc1)Nc1ccc(Cl)c(Cl)c1 | -50.8% (active) | -42.8% (active) | -7.26% (active) | -40.2% (active) | -79.6% (active) | 23.9% | -97.9% (active) | -46.4% (active) | -72.4% (active) | 18.2%
Nc1ncc(-c2ccc3ncnc(Nc4cncc(Cl)c4)c3c2)cn1 | 73.2% | 68.6% | 31.4% | 76.7% | 73.3% | 48.8% | 66.4% | 56.9% | 61.5% | 69.5%
Cn1c(I)c(C#C[Si](C)(C)C)c(=O)[nH]c1=O | -37.6% (active) | -60% (active) | 75.2% | 100% | 51.5% | 4.88% (active) | 98.3% | 11.8% | -69.9% (active) | -82% (active)
O=C(O)c1ccc(-c2nn(-c3ccc(C(=O)O)cc3)cc2/C=N/Nc2c(F)c(F)cc(F)c2F)cc1 | 107% | 99.6% | 105% | 110% | 104% | 101% | 107% | 106% | 100% | 104%
CCN(CC)CCNC(=O)c1c(C)[nH]c(/C=C2\C(=O)Nc3cc(NC(=O)NC(=O)c4ccc(OC)cc4F)ccc32)c1C | 72.7% | 31.7% | 94% | 92.4% | 92.8% | 86.8% | 85.3% | 104% | 97% | 99.7%
O=C(NNC(=O)c1ccc([N+](=O)[O-])cc1)c1ccc([N+](=O)[O-])cc1 | 97% | 101% | 84.5% | 109% | 104% | 102% | 99.8% | 99.9% | 97.2% | 109%
N#Cc1c(N)nc2c(c1N)C(c1ccc(Cl)cc1)C1=C(CCCC1=O)N2c1sc2c(c1C#N)CCCC2 (stereo not given) | 102% | 81.2% | 91.4% | 92.4% | 99.7% | 89% | 98.6% | 88.3% | 81.5% | 96.6%
Cc1ccc(NC(=O)CN2CCOCC2)cc1Cl | 102% | 80.6% | 97.4% | 94.8% | 97.7% | 74.7% | 95.6% | 92.7% | 101% | 104%
COc1ccc2c(-c3ccc(F)cc3)c(C#N)c(=NC(C)=O)oc2c1 | 25.8% | 95.6% | 34% | 33.7% | 39.5% | 30.6% | 24.7% | 32.1% | 41.9% | 69.7%
COC(=O)c1ccc(NC(N)=NCC(C)(C)COc2ccc(C(F)(F)F)cc2)nc1 | 18.1% | 9.44% (active) | 86.8% | 68.8% | 40.1% | 50.9% | 23.2% | 65.5% | 16.5% | 90.1%
OC[C@@H](O)C(O[C@@H]1O[C@H](CO)[C@H](O)[C@H](O)[C@H]1O)[C@H](O)[C@@H](O)CO (stereo not given in full) | 98.2% | 103% | 98.6% | 107% | 97.6% | 86.6% | 106% | 99.1% | 98.8% | 110%
O=C(Nc1ccc(-n2ccc3c(NC(=O)c4ccccc4)ncnc32)cc1)Nc1cccc(Cl)c1Cl | 9.38% (active) | -40.2% (active) | 3.19% (active) | -3.36% (active) | -80% (active) | -57.5% (active) | 14.9% | 33.4% | -23.9% (active) | -24.2% (active)
